Compound activity as filed in PubChem BioAssay.
A selection: hits, their analogues and other compounds. The true share with any hit is near 6.5%.
LASV entry inh – Lassa virus entry inhibition. hit rate 1.2% among 300,000. AID 540256. Potency, µM (series often up to 37.9 µM), for inactives: at the highest dose activity change, negative = inhibition, most hits filed as inhibitors. Lassa virus pseudotype entry inhibition, cell reporter; calls by dose curve; tested in HEK293 cells; note: potency is the fitted concentration of half-maximal effect; nearly all actives have a fitted effect of over 50% in size
VACV Venus inh – inhibitors of vaccinia virus (Venus reporter); AID 720580; hit rate 0.46% among 330,000; Potency, µM (doses to about 36.5 µM), for the others: at the highest dose activity change, negative = inhibition, usual class: inhibitors; Vaccinia virus Venus reporter expression, fluorescence; calls by dose curve; tested in A549 cells; note: potency is the fitted concentration of half-maximal effect; nearly all actives have a fitted effect of over 30% in size
FMDV inh – antivirals against foot and mouth disease virus. Potency, µM (highest dose often 57.9 µM), without a hit: at the top dose activity change, negative = inhibition, hits mostly inhibitors. hit rate 1.2% among 410,000. FMDV antiviral cell-based qHTS. AID 1159524; calls by dose curve; tested in HEK293T cells; note: read-out not given here; potency is the fitted concentration of half-maximal effect; nearly all actives have a fitted effect of over 45% in size
HCMV antiviral – blocks human cytomegalovirus replication | HFF cells, HCMV-luciferase reporter, 72 h; active compounds read low | activity change, negative = inhibition, % at 57.5 µM | hit rate 4.5% among 410,000 | AID 1259415; in the data active = activity change below about -60%; inconclusive = no clear call, values can overlap the other calls; inactive = above about -39%
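Steps: HFFs plated, 16 h 37C; compounds added; HCMV-luciferase added to MOI 1 PFU/cell; 72 h 37C; OneGlo reagent, 5 min room temperature; luminescence read, normalized to controls.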
Marburg entry inh – Marburg virus entry inhibition. Marburg virus pseudotyped entry inhibition, cell reporter. Potency, µM (highest dose often 37.8 µM), without a hit: at the highest dose activity change, negative = inhibition, hits mostly inhibitors. hit rate 1.8% among 300,000; calls by dose curve; tested in HEK293 cells; note: potency is the fitted concentration of half-maximal effect
Vaccinia mCherry – inhibitors of vaccinia virus infection (mCherry reporter signal); Vaccinia virus mCherry reporter infection, fluorescence; Potency, µM (series often up to 36.5 µM), for the others: at the highest dose activity change, negative = inhibition, hits mostly inhibitors; hit rate 0.63% among 310,000; calls by dose curve; tested in A549 cells; note: potency is the fitted concentration of half-maximal effect; nearly all actives have a fitted effect of over 35% in size
The depositor's hits bear a star; i = inactive; ? = inconclusive; nt = not tested or not shown; [ ] = remark or other dose. % is set by controls: 0 for no effect and ±100 for the full control effect.

SMILES | LASV entry inh | VACV Venus inh | FMDV inh | HCMV antiviral | Marburg entry inh | Vaccinia mCherry
COc1cc(-c2coc3c(C(=O)NCc4ccc(OC)c(OC)c4)cccc23)ccc1O | nt | ? | 18µM* | -73* | nt | 16µM*
COCCN(Cc1ccccc1)C(=O)c1cccc(S(=O)(=O)N2CCCc3ccccc32)c1 | nt | nt | 6% | ? | nt | nt
CC(C)(c1ccccc1)c1ccc(OCCCN2CCNCC2)cc1 | ? | 0% | 0% | -88* | ? | -18%
CCN(CC)C(=O)[C@H]1CC(CC(=O)NCc2cccc(C(F)(F)F)c2)C(=O)N2CCc3c([nH]c4ccc(OC)cc34)[C@]12C (some centres undefined) | nt | ? | ? | -19 | 2% | 10µM*
O=c1cc(CN2CCN(Cc3ccccc3)CC2)c2ccc(O)c(O)c2o1 | -18% | -27% | -8% | 9 | ? | -17%
CC1CCC(NC(=O)c2ccc(CSc3nc4ccncc4n3Cc3ccc(F)cc3)cc2)CC1 (centres undefined) | -12%[46.1 µM] | ? | ? | -93* | ? | ?
CCOC(=O)N1CCN(C(=O)CSCc2nc(-c3ccccc3F)oc2C)CC1 | -6% | nt | -28% | -80* | ? | nt
Cc1ccc(F)cc1NC(=O)COC(=O)c1ccc(S(C)(=O)=O)c([N+](=O)[O-])c1 | nt | -18% | nt | nt | nt | -16%
O=[N+]([O-])c1ccc2c(c1)C(=Nc1ccccc1)c1ccccc1-2 | ? | -11% | -6% | -92* | ? | -21%
CCCCCC(=O)N1C[C@@H](O)[C@H](n2cc(-c3ccc(F)cc3)nn2)C[C@H]1c1ccccc1 | -7%[46.1 µM] | nt | nt | nt | nt | nt
COc1ccc(OCC(=O)N2CCCC(Nc3ccc(C)c(C)c3)C2)cc1 (centres undefined) | nt | -15% | -9% | 8 | nt | ?
O=C(CCS(=O)(=O)c1ccccc1)Nc1nc(-c2cccs2)cs1 | -29% | 4µM* | -30% | 49 | ? | ?
CCOc1ccc(NS(=O)(=O)c2ccc3[nH]c4c(c3c2)CCCCC4)cc1 | -21%[46.1 µM] | -21% | 0% | -103* | nt | -4%
O=C(NC(=C(Cl)Cl)S(=O)(=O)c1ccc(Cl)cc1)c1ccccc1 | nt | nt | 28µM* | ? | nt | nt
Nc1ncnc2c1ncn2[C@@H]1O[C@H](C(=O)Nc2ccc(C(=O)N3CCCCC3)cc2)[C@@H](O)[C@H]1O | nt | 7% | -11% | -3 | nt | 37%
O=C(c1ccc(CS(=O)c2ccccc2Cl)o1)N1CCN(c2cccc(Cl)c2)CC1 (centres undefined) | ? | -26% | -19% | -93* | nt | -10%
C=C(CO[C@@H]1C=C[C@@H](c2ccccc2)O[C@@H]1CO)c1ccccc1 | nt | nt | nt | nt | -2%[14.2 µM] | nt
Cc1c(C)n(CCCN(C)C)c2ncnc(NC3CCCCC3)c12 | ? | ? | -7% | 12 | 10µM* | -26%
Cc1ccc2nc(-c3ccccc3)cc(C(=O)N3CCN(S(=O)(=O)c4c(C)noc4C)CC3)c2c1 | -6% | -17% | -2% | -8 | ? | 5%
Cc1ccccc1C(=O)NC(CC(C)C)C(=O)Nc1cccc(S(=O)(=O)N(C)C)c1 (centres undefined) | nt | -3% | 16% | 7 | nt | -20%
COc1ccc2[nH]c3c(c2c1)CCN1C(=O)C(CC(=O)NC/C=C(\C)CCC=C(C)C)C[C@H](C(=O)N(C(C)C)C(C)C)[C@@]31C (some centres undefined) | nt | ? | -9% | -103* | -6% | -20%
CCCCOc1ccc(-c2nc(-c3cccnc3)no2)cc1 | -2% | -16% | -27% | 41 | ? | nt
Cc1[nH]c2ccccc2c1C(=O)C(=O)Nc1ccc2c(c1)OCCO2 | 20%[46.1 µM] | -19% | 25% | 82 | ? | -5%
O=C(C1=NC2=C(CCCC2)CC1)C1CCCCN1 (centres undefined) | nt | nt | nt | nt | 3%[46.1 µM] | nt
Cn1cccc1C(=O)N1CCN(S(=O)(=O)c2ccccc2)CC1 | 3% | -4% | -19% | -24 | 5% | -13%
SMILES | LASV entry inh | VACV Venus inh | FMDV inh | HCMV antiviral | Marburg entry inh | Vaccinia mCherry
CC(=O)N1CCN(C(=S)Nc2ccc(SC(F)F)cc2)CC1 | nt | 1% | 81% | -76* | 5%[46.1 µM] | -4%
CC(=O)Nc1cccc(Nc2cc3c(cn2)cc(-c2cnn(C)c2)n3Cc2ccccc2)c1 | nt | nt | nt | -32 | nt | nt
Cc1ccccc1-c1nc(CS(=O)(=O)CC(=O)Nc2c(C)cccc2C)c(C)o1 | -14%[46.1 µM] | -20% | -30% | -78* | -3%[46.1 µM] | -21%
CCCCC(=O)NCCNc1nc2c(c(=O)n(C)c(=O)n2C)n1Cc1ccc(F)cc1 | 9.2µM* | ? | -29% | 1 | ? | i
Cc1ccc(S(=O)(=O)N2CCOCC2)cc1C(=O)Nc1ccc(N2CCCCCC2)cc1 | ? | -27% | -13% | -64* | ? | ?
COc1cc(OC)nc(C(NC(=O)C2CCN(Cc3ccc(Oc4ccccc4)cc3)CC2)c2ccc(F)cc2)n1 (centres undefined) | nt | ? | -21% | 16 | nt | -16%
